Test results taken from PubChem BioAssay (NCATS).
Records with an inconclusive call do not appear. Activity calls are given as the source filed them. Calls follow the shape of the dose curve; as a rule, active = well fitted curve in the direction sought with a large enough effect; inconclusive = small, poorly fitted or top-dose-only effect, or another doubt; inactive = no such curve, though single readings can be large; an effect the other way counts as inactive or inconclusive. Where a SMILES comes first, the peptide text is derived from it. Bridges are numbered along the chain shown (N, C = ends). [ ]: non-standard residue; d: D form. hArg = N=C(N)NCCCC[C@H](N)C(=O)O; Mpa = O=C(O)CCS

What was measured:
[1] = P-glycoprotein substrates identified in KB-8-5-11 adenocarcinoma cell line, qHTS therapeutic library screen (AID 1346987); conditions: outcome: dose series up to 44.5 µM; also: series mostly up to about 44 µM; nearly all actives have a fitted effect of over 65% in size
How it was run: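 Steps: plate 500 KB-8-5-11 cells/well in DMEM + 10% FCS (colchicine removed); pin compounds in dose-response; incubate 72 h, 37 degree C, 5% CO2; add CellTiter-Glo, 5 min; read luminescence.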

[2] = NS1 protein of Zika virus - qHTS assay to identify small molecule inhibitors in human HEK 293 cells (AID 1347053); also: series mostly up to about 46 µM; nearly all actives have a fitted effect of over 55% in size
How it was run: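 HEK 293 cells pretreated with compound for 1 h, then infected with ZIKV MR766 (MOI 0.5) for 24 h at 37 C. NS1 detected by TR-FRET with two anti-NS1 antibodies; normalized to uninfected (0%) and infected (100%) wells.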

[3] = qHTS of pediatric cancer cell lines to identify multiple opportunities for drug repurposing: Primary screen for TC32 cells (AID 1347089); also: nearly all actives have a fitted effect of over 60% in size
How it was run: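 Measured quantity: luminescence from CellTiter-Glo, reflecting metabolically active TC32 cells following 48 h of compound. Curves came straight from multi-point titrations, with 8 or 11 points in primary and 11 in confirmatory screening.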

[4] = qHTS of pediatric cancer cell lines to identify multiple opportunities for drug repurposing: Primary screen for DAOY cells (AID 1347090); also: series mostly up to about 46 µM; nearly all actives have a fitted effect of over 55% in size
How it was run: (§1)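 Viability measured as metabolically active cells via CellTiter-Glo luminescence following 48 hours of compound exposure, 11-point dilutions in confirmatory testing. 500-1,000 cells/well plated 5 hours before dosing; controls were DMSO and 2.3 µM bortezomib.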

[5] = qHTS of pediatric cancer cell lines to identify multiple opportunities for drug repurposing: Primary screen for SJ-GBM2 cells (AID 1347091)
How it was run: as §1

[6] = qHTS of pediatric cancer cell lines to identify multiple opportunities for drug repurposing: Primary screen for A673 cells (AID 1347092); also: nearly all actives have a fitted effect of over 45% in size
How it was run: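 Cells are plated, rested 5 h, dosed by pintool, incubated 48 h, then lysed with CellTiter-Glo and read by luminescence. DMSO is the neutral control; bortezomib at 2.3 uM final is the positive control.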

[7] = qHTS of pediatric cancer cell lines to identify multiple opportunities for drug repurposing: Primary screen for SK-N-MC cells (AID 1347093); also: series mostly up to about 46 µM
How it was run: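 Metabolically active cells were quantified by ATP-dependent luminescence (CellTiter-Glo, 15 min at room temperature) following 48 h treatment. Cells had been plated at 500-1,000 per well and settled for 5 h beforehand.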

[8] = qHTS of pediatric cancer cell lines to identify multiple opportunities for drug repurposing: Primary screen for BT-37 cells (AID 1347094); also: series mostly up to about 57 µM
How it was run: (§2)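 Following a 5-hour attachment period, cells at 500-1,000/well received compounds and were cultured for 48 hours. CellTiter-Glo was added and luminescence read to estimate viable, metabolically active cells.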

[9] = qHTS of pediatric cancer cell lines to identify multiple opportunities for drug repurposing: Primary screen for NB-EBc1 cells (AID 1347095)
How it was run: as §2

[10] = qHTS of pediatric cancer cell lines to identify multiple opportunities for drug repurposing: Primary screen for U-2 OS cells (AID 1347096); also: nearly all actives have a fitted effect of over 50% in size
How it was run: (§3)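 Viability after 48 h compound treatment at 37C, 500-1,000 cells/well, read as ATP luminescence with CellTiter-Glo. Primary screens used 11-point (MIPE, 0.78 nM-46 µM) or 8-point (NPC, 0.59 nM-46 µM) final concentrations; follow-up screens used 11-point dilutions.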

[11] = qHTS of pediatric cancer cell lines to identify multiple opportunities for drug repurposing: Primary screen for Saos-2 cells (AID 1347097); also: nearly all actives have a fitted effect of over 40% in size
How it was run: as §2

[12] = qHTS of pediatric cancer cell lines to identify multiple opportunities for drug repurposing: Primary screen for NB1643 cells (AID 1347099); also: nearly all actives have a fitted effect of over 50% in size
How it was run: as §2

[13] = qHTS of pediatric cancer cell lines to identify multiple opportunities for drug repurposing: Primary screen for LAN-5 cells (AID 1347100)
How it was run: as §3

[14] = qHTS of pediatric cancer cell lines to identify multiple opportunities for drug repurposing: Primary screen for BT-12 cells (AID 1347101); also: nearly all actives have a fitted effect of over 25% in size
How it was run: (§4)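 Cells (500-1,000/well) rested 5 h, then received compounds for 48 h; metabolically active cells were measured by CellTiter-Glo luminescence. Final concentrations spanned up to 46 µM (MIPE, 11-point) or 0.59 nM-46 µM (NPC, 8-point) in primary screens, 11-point in follow-ups.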

[15] = qHTS of pediatric cancer cell lines to identify multiple opportunities for drug repurposing: Primary screen for Rh18 cells (AID 1347102); also: nearly all actives have a fitted effect of over 65% in size
How it was run: as §3

[16] = qHTS of pediatric cancer cell lines to identify multiple opportunities for drug repurposing: Primary screen for OHS-50 cells (AID 1347103); also: nearly all actives have a fitted effect of over 40% in size
How it was run: as §4

[17] = qHTS of pediatric cancer cell lines to identify multiple opportunities for drug repurposing: Primary screen for RD cells (AID 1347104); also: nearly all actives have a fitted effect of over 55% in size
How it was run: as §2

[18] = qHTS of pediatric cancer cell lines to identify multiple opportunities for drug repurposing: Primary screen for MG 63 (6-TG R) cells (AID 1347105); also: nearly all actives have a fitted effect of over 50% in size
How it was run: as §2

[19] = qHTS of pediatric cancer cell lines to identify multiple opportunities for drug repurposing: Primary screen for SK-N-SH cells (AID 1347098);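 also: DMSO served as neutral control and bortezomib at 2.3 µM as positive control; nearly all actives have a fitted effect of over 65% in size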
How it was run: as §4

Measured: Potency

C=CCNC(N)=S
not listed: [19]
inactive: all other assays above

C[C@@H](N)C(=O)O
not listed: [12]
inactive: all other assays above

CC1(C)S[C@@H]2[C@H](N=CN3CCCCCC3)C(=O)N2[C@H]1C(=O)O
not listed: [15]
inactive: all other assays above

CCCCCCCCCCCCCCCCN
not listed: [14]
inactive: all other assays above

NC(=O)[C@@H]1CSSCCC(=O)N[C@@H](CCCCN=C(N)N)C(=O)NCC(=O)N[C@@H](CC(=O)O)C(=O)N[C@@H](Cc2c[nH]c3ccccc23)C(=O)N2CCC[C@H]2C(=O)N1 ([Mpa][hArg]GDWPC-NH2; disulfide 1-7)
not listed: [12]
inactive: all other assays above

CN1CC(=O)NC1=N
not listed: [12]
inactive: all other assays above

CC(C)NC[C@@H](O)COc1ccc(CC(N)=O)cc1
not listed: [14]
inactive: all other assays above

C1CCN2C[C@@H]3C[C@@H](CN4CCCC[C@@H]34)[C@H]2C1
not listed: [12] | [15]
inactive: all other assays above

O=C(CN1CCNCC1)NC1CCCCC1
not listed: [12]
inactive: all other assays above

CN[C@@H]1[C@@H](O)[C@@H](O[C@@H]2[C@H](O)[C@H](O[C@H]3OC(CN)=CC[C@H]3N)[C@@H](N)C[C@H]2N)OCC1(C)O (some centres not stated)
not listed: [14] | [15]
inactive: all other assays above

Cc1cccc(C(=O)O)c1O
not listed: [12] | [15]
inactive: all other assays above

CC1CC(OC(=O)c2ccccc2O)CC(C)(C)C1 (configuration not stated)
not listed: [12]
inactive: all other assays above

Cc1ccc(S(=O)(=O)NC(=O)NC2CCCCCCC2)cc1
not listed: [14] | [15]
inactive: all other assays above

OCC(O)CS (configuration not stated)
not listed: [12] | [16]
inactive: all other assays above
